# Measurements as given in paper PMC7862700, “An all-to-all approach to the identification of sequence-specific readers for epigenetic DNA modifications on cytosine”.
# Assays:
# Assay in all cases: DAPPL (digital affinity profiling via proximity ligation, sequencing); 10 mM Tris-HCl pH 7.5, 50 mM NaCl, 1 mM DTT, 4% glycerol, room temperature, 30 min; GST-TFs on glutathione beads, 16-mer random dsDNA library, 0.1% formaldehyde crosslink after washing; high values mean tight binding
# FLI1 = biological target: T1, FLI1 (Homo sapiens, UniProt Q01543 1-452); conditions: protein: recombinant; tags: N-terminal GST; dsDNA, one strand shown
# T1 sequence: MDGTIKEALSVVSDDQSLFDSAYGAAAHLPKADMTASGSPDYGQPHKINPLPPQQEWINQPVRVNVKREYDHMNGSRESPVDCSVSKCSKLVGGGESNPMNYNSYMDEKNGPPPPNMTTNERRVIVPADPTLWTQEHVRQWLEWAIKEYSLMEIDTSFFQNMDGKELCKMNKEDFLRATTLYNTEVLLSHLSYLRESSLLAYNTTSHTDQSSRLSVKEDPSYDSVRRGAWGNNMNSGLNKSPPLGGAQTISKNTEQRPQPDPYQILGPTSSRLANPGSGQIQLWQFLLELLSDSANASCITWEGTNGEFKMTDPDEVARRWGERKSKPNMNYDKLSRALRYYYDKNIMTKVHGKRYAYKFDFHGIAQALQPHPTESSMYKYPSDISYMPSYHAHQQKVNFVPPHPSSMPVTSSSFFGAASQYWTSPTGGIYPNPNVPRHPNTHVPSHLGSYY
# Procedure, shortened: (§1)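 Pools of DNA-barcoded human transcription factors, expressed in yeast as GST fusions on glutathione beads and combined with a tag-only sample, were incubated with 200 nmole of a 16-mer random double-stranded DNA library. Incubation took 30 min at room temperature in Tris/NaCl/DTT/glycerol buffer and was followed by washing, 0.1% formaldehyde crosslinking, proximity ligation (BsaI/T4 ligase, 1 h, 37 °C), PCR amplification and sequencing on an Illumina NextSeq500. Binding signal is the ratio of a hexamer's read frequency for a factor to its frequency for the tag-only sample.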
# ELK1 = biological target: T2, ELK1 (Homo sapiens, UniProt P19419 1-428); conditions: protein: recombinant; tags: N-terminal GST; dsDNA, one strand shown
# T2 sequence: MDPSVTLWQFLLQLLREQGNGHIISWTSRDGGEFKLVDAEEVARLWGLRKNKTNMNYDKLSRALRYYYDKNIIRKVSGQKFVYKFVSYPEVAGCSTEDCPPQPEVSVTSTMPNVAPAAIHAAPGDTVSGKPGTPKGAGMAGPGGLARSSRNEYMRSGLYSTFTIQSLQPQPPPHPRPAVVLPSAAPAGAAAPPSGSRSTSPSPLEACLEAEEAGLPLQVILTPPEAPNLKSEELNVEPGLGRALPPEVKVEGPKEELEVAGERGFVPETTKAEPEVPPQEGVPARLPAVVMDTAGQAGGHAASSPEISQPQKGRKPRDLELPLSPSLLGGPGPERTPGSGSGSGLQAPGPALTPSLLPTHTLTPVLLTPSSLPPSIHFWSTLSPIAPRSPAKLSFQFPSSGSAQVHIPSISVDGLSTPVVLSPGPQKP
# Procedure, shortened: as §1
# GABPA = biological target: T3, GABPA (Homo sapiens, UniProt Q06546 1-454); conditions: protein: recombinant; tags: N-terminal GST; dsDNA, one strand shown
# T3 sequence: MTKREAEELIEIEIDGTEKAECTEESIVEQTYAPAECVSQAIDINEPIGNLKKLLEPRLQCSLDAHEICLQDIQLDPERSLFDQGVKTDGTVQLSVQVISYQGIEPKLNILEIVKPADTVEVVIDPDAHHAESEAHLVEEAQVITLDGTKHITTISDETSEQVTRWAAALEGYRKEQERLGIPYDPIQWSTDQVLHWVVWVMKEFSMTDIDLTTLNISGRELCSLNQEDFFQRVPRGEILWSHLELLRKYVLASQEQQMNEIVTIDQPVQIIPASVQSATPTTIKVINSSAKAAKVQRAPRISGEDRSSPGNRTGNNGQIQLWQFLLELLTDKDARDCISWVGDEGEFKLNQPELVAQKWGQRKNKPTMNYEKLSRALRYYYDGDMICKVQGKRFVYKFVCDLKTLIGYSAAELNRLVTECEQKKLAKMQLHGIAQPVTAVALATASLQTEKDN
# Procedure, shortened: as §1
# ERG = biological target: T4, ERG (Homo sapiens, UniProt P11308 1-479); conditions: protein: recombinant; tags: N-terminal GST; dsDNA, one strand shown
# T4 sequence: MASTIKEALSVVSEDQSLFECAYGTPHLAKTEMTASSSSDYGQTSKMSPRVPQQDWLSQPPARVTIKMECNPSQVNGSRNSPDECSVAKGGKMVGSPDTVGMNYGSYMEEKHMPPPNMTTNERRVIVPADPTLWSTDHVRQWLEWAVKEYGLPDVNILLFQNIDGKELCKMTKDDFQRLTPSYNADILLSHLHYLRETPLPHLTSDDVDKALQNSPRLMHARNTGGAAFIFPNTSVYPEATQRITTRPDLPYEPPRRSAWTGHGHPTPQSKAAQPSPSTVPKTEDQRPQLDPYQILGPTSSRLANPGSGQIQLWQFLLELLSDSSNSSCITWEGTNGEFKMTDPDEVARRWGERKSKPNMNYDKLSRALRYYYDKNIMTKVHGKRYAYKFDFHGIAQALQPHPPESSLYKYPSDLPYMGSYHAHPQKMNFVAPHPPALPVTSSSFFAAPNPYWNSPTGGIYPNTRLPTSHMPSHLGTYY
# Procedure, shortened: as §1
# ELF1 = ELF1 (Homo sapiens, UniProt P32519 1-619); conditions: protein: recombinant; tags: N-terminal GST; dsDNA, one strand shown
# Procedure, shortened: as §1
# EHF = biological target: T5, EHF (Homo sapiens, UniProt Q9NZC4 1-300); conditions: protein: recombinant; tags: N-terminal GST; dsDNA, one strand shown
# T5 sequence: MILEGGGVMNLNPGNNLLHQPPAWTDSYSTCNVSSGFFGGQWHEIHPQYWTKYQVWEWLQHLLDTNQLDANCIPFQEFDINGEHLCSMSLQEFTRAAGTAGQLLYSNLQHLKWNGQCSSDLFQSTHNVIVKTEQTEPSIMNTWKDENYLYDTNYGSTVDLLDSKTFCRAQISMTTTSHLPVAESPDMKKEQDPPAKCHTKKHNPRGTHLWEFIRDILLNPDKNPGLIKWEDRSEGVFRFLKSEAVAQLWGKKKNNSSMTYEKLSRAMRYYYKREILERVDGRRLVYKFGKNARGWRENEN
# Procedure, shortened: as §1
# SPI1 = SPI1 (Homo sapiens, UniProt P17947 1-270); conditions: protein: recombinant; tags: N-terminal GST; dsDNA, one strand shown
# Procedure, shortened: as §1
# SPIB = SPIB (Homo sapiens, UniProt Q01892 1-262); conditions: protein: recombinant; tags: N-terminal GST; dsDNA, one strand shown
# Procedure, shortened: as §1
# ELK3 = biological target: T6, ELK3 (Homo sapiens, UniProt P41970 1-407); conditions: protein: recombinant; tags: N-terminal GST; dsDNA, one strand shown
# T6 sequence: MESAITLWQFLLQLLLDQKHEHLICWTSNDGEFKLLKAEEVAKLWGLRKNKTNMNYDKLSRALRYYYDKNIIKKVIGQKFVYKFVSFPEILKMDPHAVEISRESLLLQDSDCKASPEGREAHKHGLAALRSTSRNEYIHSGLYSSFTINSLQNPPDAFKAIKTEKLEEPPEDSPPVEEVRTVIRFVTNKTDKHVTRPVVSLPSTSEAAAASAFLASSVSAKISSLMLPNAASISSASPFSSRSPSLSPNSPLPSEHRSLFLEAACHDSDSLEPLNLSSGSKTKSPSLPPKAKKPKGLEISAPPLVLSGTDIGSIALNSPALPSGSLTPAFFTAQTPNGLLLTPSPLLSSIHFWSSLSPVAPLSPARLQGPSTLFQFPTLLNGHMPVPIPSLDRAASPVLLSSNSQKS
# Procedure, shortened: as §1
# FEV = biological target: T7, FEV (Homo sapiens, UniProt Q99581 1-238); conditions: protein: recombinant; tags: N-terminal GST; dsDNA, one strand shown
# T7 sequence: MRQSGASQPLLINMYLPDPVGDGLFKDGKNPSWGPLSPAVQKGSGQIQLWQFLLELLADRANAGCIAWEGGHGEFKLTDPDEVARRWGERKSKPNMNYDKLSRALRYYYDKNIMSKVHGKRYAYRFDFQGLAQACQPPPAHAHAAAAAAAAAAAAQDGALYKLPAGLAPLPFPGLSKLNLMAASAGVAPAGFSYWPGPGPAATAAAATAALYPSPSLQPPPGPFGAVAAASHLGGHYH
# Procedure, shortened: as §1
# ETV5 = ETV5 (Homo sapiens, UniProt P41161 1-510); conditions: protein: recombinant; tags: N-terminal GST; dsDNA, one strand shown
# Procedure, shortened: as §1
# HSF1 = HSF1 (Homo sapiens, UniProt Q00613 1-529); conditions: protein: recombinant; tags: N-terminal GST; chain copies: 3; dsDNA, one strand shown
# Procedure, shortened: as §1
# SPIC = biological target: T8, SPIC (Homo sapiens, UniProt Q8N5J4 1-248); conditions: protein: recombinant; tags: N-terminal GST; dsDNA, one strand shown
# T8 sequence: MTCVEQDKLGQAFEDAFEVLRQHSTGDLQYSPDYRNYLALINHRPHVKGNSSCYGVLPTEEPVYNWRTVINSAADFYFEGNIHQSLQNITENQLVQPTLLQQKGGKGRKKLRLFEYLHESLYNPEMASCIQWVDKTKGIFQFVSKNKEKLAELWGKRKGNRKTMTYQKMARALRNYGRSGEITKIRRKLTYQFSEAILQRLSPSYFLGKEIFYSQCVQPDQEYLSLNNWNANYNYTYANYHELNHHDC
# Procedure, shortened: as §1
# ELF4 = ELF4 (Homo sapiens, UniProt Q99607 1-663); conditions: protein: recombinant; tags: N-terminal GST; dsDNA, one strand shown
# Procedure, shortened: as §1
# ELK4 = biological target: T9, ELK4 (Homo sapiens, UniProt P28324-2 1-405); conditions: protein: recombinant; tags: N-terminal GST; dsDNA, one strand shown
# T9 sequence: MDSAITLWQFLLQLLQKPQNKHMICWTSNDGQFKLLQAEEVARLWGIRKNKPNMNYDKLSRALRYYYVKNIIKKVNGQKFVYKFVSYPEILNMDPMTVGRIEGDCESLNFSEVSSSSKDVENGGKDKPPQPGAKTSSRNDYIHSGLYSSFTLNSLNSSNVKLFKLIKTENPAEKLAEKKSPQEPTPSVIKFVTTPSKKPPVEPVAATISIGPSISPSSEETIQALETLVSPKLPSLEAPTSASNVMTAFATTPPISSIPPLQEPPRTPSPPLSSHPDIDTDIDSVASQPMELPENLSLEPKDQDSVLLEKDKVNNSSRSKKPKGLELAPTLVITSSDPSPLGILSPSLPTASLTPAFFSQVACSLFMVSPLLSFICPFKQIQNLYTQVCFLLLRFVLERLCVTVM
# Procedure, shortened: as §1
# ETV2 = biological target: T10, ETV2 (Homo sapiens, UniProt O00321 1-342); conditions: protein: recombinant; tags: N-terminal GST; dsDNA, one strand shown
# T10 sequence: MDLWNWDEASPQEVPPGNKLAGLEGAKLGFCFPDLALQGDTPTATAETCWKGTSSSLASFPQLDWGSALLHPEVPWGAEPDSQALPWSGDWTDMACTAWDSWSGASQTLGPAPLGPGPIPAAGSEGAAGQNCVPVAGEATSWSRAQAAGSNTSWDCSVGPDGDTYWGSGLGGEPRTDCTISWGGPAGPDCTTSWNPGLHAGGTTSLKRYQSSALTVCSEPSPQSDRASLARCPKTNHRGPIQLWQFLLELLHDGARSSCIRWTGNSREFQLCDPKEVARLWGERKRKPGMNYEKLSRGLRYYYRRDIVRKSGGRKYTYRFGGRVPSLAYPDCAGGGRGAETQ
# Procedure, shortened: as §1
# ELF3 = biological target: T11, ELF3 (Homo sapiens, UniProt P78545 1-371); conditions: protein: recombinant; tags: N-terminal GST; dsDNA, one strand shown
# T11 sequence: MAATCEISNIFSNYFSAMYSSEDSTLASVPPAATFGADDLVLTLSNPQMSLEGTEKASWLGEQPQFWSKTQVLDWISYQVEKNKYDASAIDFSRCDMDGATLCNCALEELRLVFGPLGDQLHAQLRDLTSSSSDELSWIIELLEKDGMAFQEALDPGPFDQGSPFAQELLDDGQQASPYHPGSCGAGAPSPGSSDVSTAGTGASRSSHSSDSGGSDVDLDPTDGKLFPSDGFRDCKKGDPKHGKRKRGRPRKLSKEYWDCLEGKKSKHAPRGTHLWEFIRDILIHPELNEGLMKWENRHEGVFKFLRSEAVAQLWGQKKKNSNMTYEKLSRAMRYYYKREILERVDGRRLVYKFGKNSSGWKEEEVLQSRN
# Procedure, shortened: as §1
# CRX = CRX (Homo sapiens, UniProt O43186 1-299); conditions: protein: recombinant; tags: N-terminal GST; dsDNA, one strand shown
# Procedure, shortened: as §1
# ETV1 = ETV1 (Homo sapiens, UniProt P50549 1-477); conditions: protein: recombinant; tags: N-terminal GST; dsDNA, one strand shown
# Procedure, shortened: as §1
# Chain of ELF1 (P32519 whole entry): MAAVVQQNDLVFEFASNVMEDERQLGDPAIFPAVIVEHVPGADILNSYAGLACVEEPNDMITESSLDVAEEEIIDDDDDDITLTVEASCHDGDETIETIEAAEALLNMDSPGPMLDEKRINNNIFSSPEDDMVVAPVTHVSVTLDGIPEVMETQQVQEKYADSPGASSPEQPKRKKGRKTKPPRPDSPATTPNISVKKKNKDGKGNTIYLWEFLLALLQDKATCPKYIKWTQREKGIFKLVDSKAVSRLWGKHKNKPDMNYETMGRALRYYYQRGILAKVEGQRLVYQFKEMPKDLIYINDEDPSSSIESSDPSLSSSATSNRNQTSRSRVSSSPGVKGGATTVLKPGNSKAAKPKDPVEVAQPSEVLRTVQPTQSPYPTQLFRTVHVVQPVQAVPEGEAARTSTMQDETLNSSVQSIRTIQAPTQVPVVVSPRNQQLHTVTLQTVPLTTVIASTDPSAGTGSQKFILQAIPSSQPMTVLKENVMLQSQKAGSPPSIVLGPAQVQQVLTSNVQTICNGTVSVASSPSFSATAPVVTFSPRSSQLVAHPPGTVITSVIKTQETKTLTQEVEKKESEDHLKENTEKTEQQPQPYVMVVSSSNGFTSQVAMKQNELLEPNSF
# Chain of ELF4 (Q99607 whole entry): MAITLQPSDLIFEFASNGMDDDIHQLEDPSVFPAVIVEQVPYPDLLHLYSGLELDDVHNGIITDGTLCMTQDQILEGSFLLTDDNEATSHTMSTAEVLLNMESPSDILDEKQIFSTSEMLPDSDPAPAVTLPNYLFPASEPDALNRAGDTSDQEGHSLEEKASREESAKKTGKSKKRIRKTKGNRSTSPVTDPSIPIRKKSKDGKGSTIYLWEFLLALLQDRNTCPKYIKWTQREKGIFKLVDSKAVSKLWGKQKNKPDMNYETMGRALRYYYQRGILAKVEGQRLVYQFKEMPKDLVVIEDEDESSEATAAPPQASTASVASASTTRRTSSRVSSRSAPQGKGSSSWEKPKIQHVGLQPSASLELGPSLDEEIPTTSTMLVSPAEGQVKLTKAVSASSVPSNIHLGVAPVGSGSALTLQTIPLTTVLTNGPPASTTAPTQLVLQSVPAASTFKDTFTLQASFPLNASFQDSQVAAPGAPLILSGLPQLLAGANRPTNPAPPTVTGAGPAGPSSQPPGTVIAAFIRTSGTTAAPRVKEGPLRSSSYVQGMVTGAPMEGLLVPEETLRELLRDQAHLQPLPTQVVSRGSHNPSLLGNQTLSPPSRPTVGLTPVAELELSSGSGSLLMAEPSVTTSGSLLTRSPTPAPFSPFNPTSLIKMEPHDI
# Chain of HSF1 (Q00613 whole entry): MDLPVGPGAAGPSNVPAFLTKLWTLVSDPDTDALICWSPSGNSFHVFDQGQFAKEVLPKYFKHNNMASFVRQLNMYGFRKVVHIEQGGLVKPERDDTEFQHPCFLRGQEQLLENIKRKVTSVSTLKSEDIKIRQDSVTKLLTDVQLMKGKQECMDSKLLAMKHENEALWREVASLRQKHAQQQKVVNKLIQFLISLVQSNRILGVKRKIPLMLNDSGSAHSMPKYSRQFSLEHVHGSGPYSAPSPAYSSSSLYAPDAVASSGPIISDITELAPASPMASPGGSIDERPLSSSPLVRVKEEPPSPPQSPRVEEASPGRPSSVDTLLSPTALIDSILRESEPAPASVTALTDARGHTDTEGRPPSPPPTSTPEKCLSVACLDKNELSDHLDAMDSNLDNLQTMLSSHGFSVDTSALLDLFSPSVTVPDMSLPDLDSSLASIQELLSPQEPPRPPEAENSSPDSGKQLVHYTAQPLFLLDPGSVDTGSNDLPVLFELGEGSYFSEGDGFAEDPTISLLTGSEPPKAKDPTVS
# Chain of ETV1 (P50549 whole entry): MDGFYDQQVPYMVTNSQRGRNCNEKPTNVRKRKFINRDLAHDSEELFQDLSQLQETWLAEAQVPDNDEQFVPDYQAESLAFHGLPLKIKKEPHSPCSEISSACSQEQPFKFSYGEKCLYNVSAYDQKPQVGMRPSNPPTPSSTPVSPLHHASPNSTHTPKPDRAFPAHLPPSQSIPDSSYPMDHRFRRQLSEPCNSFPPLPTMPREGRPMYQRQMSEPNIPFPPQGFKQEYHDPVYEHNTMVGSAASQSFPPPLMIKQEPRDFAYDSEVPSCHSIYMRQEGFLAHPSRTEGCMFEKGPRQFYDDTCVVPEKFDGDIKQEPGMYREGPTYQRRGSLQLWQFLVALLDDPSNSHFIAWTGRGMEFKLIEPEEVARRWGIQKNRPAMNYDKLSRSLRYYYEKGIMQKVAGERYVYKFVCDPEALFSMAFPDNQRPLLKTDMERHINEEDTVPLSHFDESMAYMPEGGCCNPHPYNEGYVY
# Chain of ETV5 (P41161 whole entry): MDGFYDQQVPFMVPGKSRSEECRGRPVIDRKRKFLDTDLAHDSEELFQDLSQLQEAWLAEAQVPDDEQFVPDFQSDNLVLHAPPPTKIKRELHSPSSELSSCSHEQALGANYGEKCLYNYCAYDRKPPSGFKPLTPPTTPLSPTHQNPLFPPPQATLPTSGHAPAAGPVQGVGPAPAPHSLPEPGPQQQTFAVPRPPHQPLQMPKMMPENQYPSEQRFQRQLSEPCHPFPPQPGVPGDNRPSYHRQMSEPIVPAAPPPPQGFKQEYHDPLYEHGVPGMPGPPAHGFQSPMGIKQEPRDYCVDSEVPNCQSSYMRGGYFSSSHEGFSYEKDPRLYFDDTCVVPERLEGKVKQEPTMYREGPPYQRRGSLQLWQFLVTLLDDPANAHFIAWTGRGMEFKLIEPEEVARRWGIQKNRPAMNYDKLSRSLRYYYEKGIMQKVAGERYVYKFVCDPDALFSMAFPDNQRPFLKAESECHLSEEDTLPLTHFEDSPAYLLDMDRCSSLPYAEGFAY
# Chain of SPIB (Q01892 whole entry): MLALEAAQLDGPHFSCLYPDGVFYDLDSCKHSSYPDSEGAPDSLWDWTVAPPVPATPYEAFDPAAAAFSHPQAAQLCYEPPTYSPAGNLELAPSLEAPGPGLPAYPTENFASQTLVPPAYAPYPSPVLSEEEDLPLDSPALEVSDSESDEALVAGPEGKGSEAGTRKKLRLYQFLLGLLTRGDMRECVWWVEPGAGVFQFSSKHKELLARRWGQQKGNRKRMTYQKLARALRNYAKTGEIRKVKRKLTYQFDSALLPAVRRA
# Chain of CRX (O43186 whole entry): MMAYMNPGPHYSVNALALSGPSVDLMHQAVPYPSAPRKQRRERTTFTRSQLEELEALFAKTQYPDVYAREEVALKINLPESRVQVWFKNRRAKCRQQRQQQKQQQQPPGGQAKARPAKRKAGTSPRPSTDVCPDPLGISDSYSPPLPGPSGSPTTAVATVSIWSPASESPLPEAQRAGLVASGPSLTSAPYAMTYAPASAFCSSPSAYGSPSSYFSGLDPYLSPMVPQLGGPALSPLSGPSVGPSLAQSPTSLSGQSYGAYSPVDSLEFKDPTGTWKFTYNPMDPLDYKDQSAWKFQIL
sequence,measurement,setting,value
GATCTC,binding signal,FLI1,"1.43 fold enrichment (6-mer frequency, TF over GST control)"
same,binding signal,ELK1,"1.19 fold enrichment (6-mer frequency, TF over GST control)"
same,binding signal,GABPA,"1.16 fold enrichment (6-mer frequency, TF over GST control)"
same,binding signal,ERG,"1.2 fold enrichment (6-mer frequency, TF over GST control)"
same,binding signal,ELF1,"1.27 fold enrichment (6-mer frequency, TF over GST control)"
same,binding signal,EHF,"1.42 fold enrichment (6-mer frequency, TF over GST control)"
same,binding signal,SPI1,"1.28 fold enrichment (6-mer frequency, TF over GST control)"
same,binding signal,SPIB,"1.25 fold enrichment (6-mer frequency, TF over GST control)"
same,binding signal,ELK3,"1.23 fold enrichment (6-mer frequency, TF over GST control)"
same,binding signal,FEV,"1.2 fold enrichment (6-mer frequency, TF over GST control)"
same,binding signal,ETV5,"1.27 fold enrichment (6-mer frequency, TF over GST control)"
same,binding signal,HSF1,"1.42 fold enrichment (6-mer frequency, TF over GST control)"
same,binding signal,SPIC,"1.26 fold enrichment (6-mer frequency, TF over GST control)"
same,binding signal,ELF4,"1.3 fold enrichment (6-mer frequency, TF over GST control)"
same,binding signal,ELK4,"1.22 fold enrichment (6-mer frequency, TF over GST control)"
same,binding signal,ETV2,"1.3 fold enrichment (6-mer frequency, TF over GST control)"
same,binding signal,ELF3,"1.23 fold enrichment (6-mer frequency, TF over GST control)"
same,binding signal,CRX,"1.46 fold enrichment (6-mer frequency, TF over GST control)"
same,binding signal,ETV1,"1.35 fold enrichment (6-mer frequency, TF over GST control)"
